# According to PubChem BioAssay (Tox21):
# Values joined by “and” are separate entries in the source; they are usually repeats but may differ in a detail not shown here. Equal entries are not always repeated. Results filed as inconclusive are left out. A call without a number means that no potency is given here. Active and inactive are the calls of the source. Calls follow the shape of the dose curve; as a rule, active = well fitted cell-killing curve with a large enough effect in the repeat runs; inconclusive = weak or mixed curves, or effect the other way; inactive = no such curve, though single readings can be large or run the other way.
# Experiment: qHTS assay for identifying genotoxic compounds that show differential cytotoxicity against isogenic chicken DT40 cell lines with known DNA damage response pathways - Rev3 mutant cell line (AID 743014); also: nearly all actives have a fitted effect of over 55% in size
# Conditions: chicken DT40 Rev3-/- viability, CellTiter-Glo, 40 h; series mostly up to 68.4 µM
# Source text: National Center for Advancing Translational Sciences [NCATS]
# NIH Chemical Genomics Center [NCGC]
# U.S. Environmental Protection Agency [EPA]
# National Institutes of Environmental Health Sciences [NIEHS]
# National Toxicology Program [NTP]
# U.S. Food and Drug Administration [FDA]
# DNA repair pathways play a critical role in cellular homeostasis by repairing DNA damage induced by endogenous processes and xenobiotics. Isogenic chicken DT40 cell lines deficient in different DNA repair pathways can be used to identify genotoxic compounds and aid in characterizing the nature of the DNA damage induced. Two DNA repair-deficient cell lines with disrupted genes, Rad54/Ku70 or Rev3, were used to screen the Tox21 10K compound library. Possible genotoxicity was based on the presence of a significant increase in cytotoxicity in one or more of the DNA repair-deficient cell lines compared to that observed in the parental DNA repair-proficient cell line. CellTiter Glo viability assay (Promega, Madison, WI) was used to measure cell viability in these cells after compound treatment. This assay includes the data from the Rev3 mutant cell line.
# Tox21 Assay Protocol Summary:
# 300 DT40 mutant cells in 5 uL/well were dispensed into white, solid-bottom 1536-well plates using a Multidrop Combi (ThermoFisher Scientific, Waltham, MA) dispenser. After the assay plates were incubated at 37 C/5% CO2 for approximately 0.5 hour, 23 nL of compounds dissolved in DMSO, positive controls or DMSO only was transferred into the assay plate by a pintool work station (Kalypsys, San Diego, CA). The assay plates were incubated at 37 C/5% CO2 for 40 hours. After 5 uL per well of CellTiter-Glo reagent was added into each well of the assay plates, the plates were incubated for 30 min at room temperature and the luminescence intensity of the plates was measured using a ViewLux (PerkinElmer, Shelton, CT) plate reader.
# Potency is read from the fitted curve at half-maximal effect.
row,Compound,Potency
1,Cl[Si](Cl)(c1ccccc1)c1ccccc1,inactive
2,CCCNCCC,inactive
3,O=S(=O)(O)c1ccccc1/C=C/c1ccc(-c2ccc(/C=C/c3ccccc3S(=O)(=O)O)cc2)cc1,inactive
4,CC(C)OC(=O)C(O)(CC(=O)O)CC(=O)O,inactive
5,c1ccc(SSc2ccccc2)cc1,27.5 µM (active)
6,CCCCCCCCCCCCOC(=O)c1ccc(O)cc1,inactive
7,C=CC(=O)OCCOC(=O)C=C,7.7 µM (active)
8,CN(C)c1ccc(C(=C2C=CC(=[N+](C)C)C=C2)c2ccc(N(C)C)cc2)cc1,473 nM (active) and 483 nM (active) and 243 nM (active)
9,OCC(F)(F)F,inactive
10,O=C(/C=C/c1ccccc1)OC/C=C/c1ccccc1,15.4 µM (active)
11,C=Cc1cccc(C)c1,inactive
12,CCc1cccc(CC)c1NC(=O)CN(CC(=O)O)CC(=O)O,inactive
13,CC(=O)c1ccc(C(C)=O)cc1,inactive
14,CC1=Nc2ccccc2C1(C)C,inactive
15,C#CC1(O)CC[C@H]2[C@@H]3CCC4=CCCC[C@@H]4[C@H]3CC[C@@]21C (stereo not given in full),11.4 µM (active) and 7.7 µM (active)
16,Nc1cc(Cl)c(O)c(Cl)c1,15.4 µM (active)
17,c1ccsc1,inactive
18,O=C(O)CCN(C1(C(=O)NO)CCCC1)S(=O)(=O)c1ccc(Oc2ccc(F)cc2)cc1,inactive
19,CC[N+](CC)(CC)CCOC(=O)C(C1CCCC1)C1CCCC1,11.9 µM (active)
20,Cc1ccc(N/N=c2\c(=O)cc/c(=N\Nc3ccc(S(=O)(=O)O)cc3)c2=O)c(C)c1,inactive

row,Compound,Potency
1,O=C1C(c2[nH]c3ccc(S(=O)(=O)O)cc3c2O)=Nc2ccc(S(=O)(=O)O)cc21,inactive
2,CCOc1ccc2ccccc2c1C(=O)N[C@@H]1C(=O)N2[C@@H]1SC(C)(C)[C@@H]2C(=O)O,inactive
3,CCCCCCOC(=O)C(C)CC (stereo not given),inactive
4,CC(=O)OCC=C(C)C,inactive
5,COC(=O)Nc1nc2ccc(C(=O)c3ccccc3)cc2[nH]1,0.32 µM (active)
6,OC/C=C/CO,inactive
7,Cc1cc(-c2ccc(N=Nc3cc(S(=O)(=O)O)c4ccccc4c3N)c(C)c2)ccc1N=Nc1cc(S(=O)(=O)O)c2ccccc2c1N,0.388 µM (active)
8,CC(=O)Oc1cc2c(s1)CCN(C(C(=O)C1CC1)c1ccccc1F)C2 (stereo not given),inactive
9,COC(C)=O,inactive
10,CCn1c2ccccc2c2cc([N+](=O)[O-])ccc21,27.3 µM (active)
11,Clc1ccnc(Cl)n1,inactive
12,O=C(O)c1ccc2cc(C(=O)O)ccc2c1,inactive
13,C[C@H]1NCc2cc(-c3ccc4c(=O)c(C(=O)O)cn(C5CC5)c4c3OC(F)F)ccc21,inactive
14,CCCCCCCCCCCCCCCC[N+](C)(C)CC,422 nM (active) and 866 nM (active)
15,CCN(CC)C(=O)c1cc(S(=O)(=O)Cc2ccccc2)c(N2CCC(c3ccccc3)CC2)cc1N(CC)CCN(C)C,11.9 µM (active) and 13.5 µM (active)
16,COc1ccc2cc1Oc1ccc(cc1)C[C@H]1c3c(cc4c(c3Oc3cc5c(cc3OC)CCN(C)[C@@H]5C2)OCO4)CCN1C,8.41 µM (active)
17,CC[C@H](C)COC(=O)/C=C/c1ccc(N=Cc2ccc(OC)cc2)cc1,61 µM (active)
18,CCOC(=O)NNc1ccc(N(CC)CC(C)O)nn1 (stereo not given),23.7 µM (active)
19,FC(F)(F)c1cccc(Cl)c1,inactive
20,Nc1nc2c(ncn2COCCO)c(=O)[nH]1,2.27 µM (active)
